Bioassay records deposited in PubChem by National Center for Advancing Translational Sciences (NCATS).
JMJD2A Tudor: blocks the human JMJD2A Tudor domain; AlphaScreen JMJD2A-Tudor / H3K4me3 peptide binding; 390,000 compounds, 4.4% hits; Potency, µM (highest dose often 114 µM), actives largely listed as inhibitors; O75164; also: nearly all actives have a fitted effect of over 50% in size
HP1b binding inh: HP1-beta chromodomain-methylated histone interaction inhibition; P83916; AlphaScreen HP1-beta / biotin-H3K9me3 peptide binding; Potency, µM (highest dose often 114 µM), actives largely listed as inhibitors; 390,000 compounds, 0.56% hits; also: nearly all actives have a fitted effect of over 70% in size
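Compound inhibition of the preformed complex between 50 nM HP1-beta and 50 nM biotinylated H3K9me3 peptide was read by AlphaScreen. Buffer was PBS pH 7.4 with 0.01% Tween-20. Incubations ran 30 min at room temperature, with 10 ug/mL donor/acceptor beads.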
BAZ2B inh: inhibitors of human BAZ2B bromodomain; Potency, µM (highest dose often 114 µM), usual class: inhibitors; AlphaScreen BAZ2B-H3K14Ac peptide displacement; Q9UIF8; 360,000 compounds, 4.4% hits; also: nearly all actives have a fitted effect of over 60% in size
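AlphaScreen luminescence quantifies BAZ2B engagement of H3K14Ac peptide; the protein and biotinylated peptide are both at 50 nM final, buffer PBS pH 7.4 with 0.01% Tween-20, all steps at room temperature.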
L3MBTL1 inh: L3MBTL1 (human) inhibition. Q9Y468. AlphaScreen L3MBTL1–H3K9me1 peptide binding. Potency, µM (highest dose often 57.1 µM), usual class: inhibitors. 230,000 compounds, 0.66% hits; also: nearly all actives have a fitted effect of over 60% in size
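AlphaScreen proximity signal between nickel-chelate acceptor and streptavidin donor beads (final 10 ug/mL) reports binding of 50 nM L3MBTL1 to 75 nM biotin-H3 K9me1 peptide; complex incubated with compounds 30 min at room temperature; cefsulodin titration as control.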
PLK1 PBD inh: inhibitors of human PLK1 polo-box domain binding. P53350. Plk1 PBD binding of FITC phosphopeptide, fluorescence polarization. Potency, µM, usual class: inhibitors. 360,000 compounds, 2.8% hits; also: series mostly up to about 57 µM; nearly all actives have a fitted effect of over 65% in size
VDR inhibitor: blocks the human vitamin D receptor | VDR-SRC2-3 peptide fluorescence polarization, 2 h | Potency, µM, usual class: inhibitors | 400,000 compounds, 0.93% hits
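VDR–SRC2-3 interaction, FP format. Cmpds 23 nl via pintool, brief spin, 2 h ambient incubation.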
VDR confirm: confirmation of human vitamin D receptor inhibitors | shares compounds with VDR inhibitor | VDR-coactivator inhibition assay, qHTS confirmation | Potency, µM, most hits filed as inhibitors | 840 compounds, 89% hits | AID 602199
VDR FP fluor: confirmation of human VDR-coactivator binding inhibitors, fluorescein label. Potency, µM (top dose mostly 57.1 µM), usual class: inhibitors. 840 compounds, 48% hits. VDR-coactivator binding, fluorescein fluorescence polarization. shares compounds with VDR inhibitor. AID 602200
VDR bla reporter: VDR (human) inhibition, cell-based beta-lactamase validation; shares compounds with VDR inhibitor; VDR beta-lactamase reporter cells, FRET ratio; cells co-treated with VDR agonist LG190178; Potency, µM (highest dose often 46.1 µM), usual class: inhibitors; 840 compounds, 23% hits
VDR viability: cytotoxic in counter-screen for VDR inhibitors | shares compounds with VDR inhibitor | cytotoxicity counter-screen, cell viability, qHTS | Potency, µM (doses to about 48.3 µM), most hits filed as cytotoxic | 840 compounds, 18% hits | AID 602204; also: nearly all actives have a fitted effect of over 75% in size
Each line names hits and unclear results; the compound was inactive in the other large screens (follow-up assays come after a bar, where shown). This is a sample that favours compounds with a hit; in the whole collection about 6.9% have one here. Calls follow the shape of the dose curve; as a rule, active = well fitted curve in the direction sought with a large enough effect; inconclusive = small, poorly fitted or top-dose-only effect, or another doubt; inactive = no such curve, though single readings can be large; an effect the other way counts as inactive or inconclusive.

Cc1ccc(NC(=O)CCCCCNS(=O)(=O)c2ccc(C)cc2)cc1	none
COC(=O)C1=C(C)N(Cc2ccco2)C(=O)/C1=C\c1ccc([N+](=O)[O-])cc1	JMJD2A Tudor inconclusive, BAZ2B inh inconclusive, VDR inhibitor 22.4µM | VDR confirm inconclusive | VDR FP fluor inactive | VDR bla reporter inactive | VDR viability inconclusive
Cc1cccc(CS(=O)(=O)c2ncc(Cl)c(C(=O)NCc3ccccc3)n2)c1	PLK1 PBD inh inconclusive, VDR inhibitor 15.8µM (no result: L3MBTL1 inh) | VDR confirm 4.74 | VDR FP fluor 7.94µM | VDR bla reporter 14.6µM | VDR viability 23.1µM
N#Cc1c(N2C(=O)C3C4C=CC(C4)C3C2=O)sc2c1CCC2 (stereo not drawn)	none
COc1ccc(-c2nc(C)c(CCNC(=O)C(=O)Nc3cc(C)cc(C)c3)s2)cc1OC	none (no result: L3MBTL1 inh, PLK1 PBD inh)
CCC1CCc2sc(C(=O)OCC(=O)N(CCOC)c3c(N)n(Cc4ccccc4)c(=O)[nH]c3=O)cc2C1 (stereo not drawn)	none
CC(=O)Nc1ccc(S(=O)(=O)NCc2ccncc2)cc1	BAZ2B inh inconclusive
COc1cc(/C=C2\C(=O)ON=C2c2ccccc2)cc(Br)c1O	JMJD2A Tudor 25.1µM, HP1b binding inh 28.2µM, BAZ2B inh 39.8µM, PLK1 PBD inh inconclusive, VDR inhibitor 25.1µM (no result: L3MBTL1 inh) | VDR confirm 3.77 | VDR FP fluor inactive | VDR bla reporter inconclusive | VDR viability inactive
CCCc1nnc(NC(=O)c2nc(S(=O)(=O)Cc3cccc(C)c3)ncc2Cl)s1	BAZ2B inh inconclusive, VDR inhibitor 14.1µM (no result: L3MBTL1 inh) | VDR confirm 5.97 | VDR FP fluor inconclusive | VDR bla reporter 11.6µM | VDR viability 16.4µM
COCCn1c(C)cc(C2=NNC(=NC(C)(C)C)SC2)c1C	JMJD2A Tudor inconclusive, PLK1 PBD inh inconclusive
NC(=O)Cn1ccc(O)c(Cc2ccc(Cl)cc2Cl)c1=O	none (no result: L3MBTL1 inh)
Cc1ccc2c(c1)C(=O)C(=O)N2Cc1ccc(Br)cc1	JMJD2A Tudor inconclusive, PLK1 PBD inh inconclusive, VDR inhibitor 22.4µM (no result: BAZ2B inh) | VDR confirm 8.44 | VDR FP fluor inconclusive | VDR bla reporter inactive | VDR viability inconclusive
COc1ccc(CCNC(=O)NCc2noc3ccccc23)c(OC)c1	none (no result: L3MBTL1 inh, PLK1 PBD inh)
CCOCCCn1c(SCc2ccccc2)nnc1-c1ccncc1	none (no result: L3MBTL1 inh)
CCOC(=O)c1c(C)oc2c1c(C(c1cccnc1)N1CCOCC1)c(O)c1ccccc12 (stereo not drawn)	JMJD2A Tudor 79.4µM, HP1b binding inh inconclusive, BAZ2B inh 39.8µM, PLK1 PBD inh 6.7µM, VDR inhibitor inconclusive | VDR confirm 15.8 | VDR FP fluor 12.6µM | VDR bla reporter inconclusive | VDR viability inconclusive
CCOC(=O)c1c(C)oc2c1c1c(c3ccccc32)OCN(Cc2cccnc2)C1	JMJD2A Tudor inconclusive, BAZ2B inh inconclusive, PLK1 PBD inh 4.74µM, VDR inhibitor inconclusive | VDR confirm 11.2 | VDR FP fluor 7.94µM | VDR bla reporter inactive | VDR viability inconclusive
CN1C(=O)/C(=C/c2ccc(O)c([N+](=O)[O-])c2)N(C)C1=S	JMJD2A Tudor inconclusive
CCC(=O)N1CCc2cc(CNC(=O)Cc3ccc(F)cc3)ccc21	none (no result: L3MBTL1 inh, PLK1 PBD inh)
O=C(CSc1nc2sc3c(c2c(=O)n1-c1ccccc1)CCCC3)NCc1ccco1	L3MBTL1 inh inconclusive
Cc1cccc(CS(=O)(=O)c2ncc(Cl)c(C(=O)Nc3c(C)cccc3C)n2)c1	PLK1 PBD inh 18.9µM, VDR inhibitor 22.4µM (no result: L3MBTL1 inh) | VDR confirm 6.7 | VDR FP fluor inconclusive | VDR bla reporter 14.6µM | VDR viability inconclusive
